Our source for the Potency values is ChEMBL document CHEMBL1201862, “PubChem BioAssay data set” (2004).

Hit rate of the full screen: of about 400,000 compounds, about 1,900 (0.47%) were called active. About 14% were inconclusive and are not listed. The rule behind the calls is not given here. Shown is part of a subset that was picked to be rich in actives.

For the assay, the target named is Ataxin-2 (Homo sapiens) (UniProt Q99700). The experiment in a line: qHTS for Inhibitors of ATXN expression. Format: functional.
Ataxin-2 (Homo sapiens), sequence (Q99700 whole entry): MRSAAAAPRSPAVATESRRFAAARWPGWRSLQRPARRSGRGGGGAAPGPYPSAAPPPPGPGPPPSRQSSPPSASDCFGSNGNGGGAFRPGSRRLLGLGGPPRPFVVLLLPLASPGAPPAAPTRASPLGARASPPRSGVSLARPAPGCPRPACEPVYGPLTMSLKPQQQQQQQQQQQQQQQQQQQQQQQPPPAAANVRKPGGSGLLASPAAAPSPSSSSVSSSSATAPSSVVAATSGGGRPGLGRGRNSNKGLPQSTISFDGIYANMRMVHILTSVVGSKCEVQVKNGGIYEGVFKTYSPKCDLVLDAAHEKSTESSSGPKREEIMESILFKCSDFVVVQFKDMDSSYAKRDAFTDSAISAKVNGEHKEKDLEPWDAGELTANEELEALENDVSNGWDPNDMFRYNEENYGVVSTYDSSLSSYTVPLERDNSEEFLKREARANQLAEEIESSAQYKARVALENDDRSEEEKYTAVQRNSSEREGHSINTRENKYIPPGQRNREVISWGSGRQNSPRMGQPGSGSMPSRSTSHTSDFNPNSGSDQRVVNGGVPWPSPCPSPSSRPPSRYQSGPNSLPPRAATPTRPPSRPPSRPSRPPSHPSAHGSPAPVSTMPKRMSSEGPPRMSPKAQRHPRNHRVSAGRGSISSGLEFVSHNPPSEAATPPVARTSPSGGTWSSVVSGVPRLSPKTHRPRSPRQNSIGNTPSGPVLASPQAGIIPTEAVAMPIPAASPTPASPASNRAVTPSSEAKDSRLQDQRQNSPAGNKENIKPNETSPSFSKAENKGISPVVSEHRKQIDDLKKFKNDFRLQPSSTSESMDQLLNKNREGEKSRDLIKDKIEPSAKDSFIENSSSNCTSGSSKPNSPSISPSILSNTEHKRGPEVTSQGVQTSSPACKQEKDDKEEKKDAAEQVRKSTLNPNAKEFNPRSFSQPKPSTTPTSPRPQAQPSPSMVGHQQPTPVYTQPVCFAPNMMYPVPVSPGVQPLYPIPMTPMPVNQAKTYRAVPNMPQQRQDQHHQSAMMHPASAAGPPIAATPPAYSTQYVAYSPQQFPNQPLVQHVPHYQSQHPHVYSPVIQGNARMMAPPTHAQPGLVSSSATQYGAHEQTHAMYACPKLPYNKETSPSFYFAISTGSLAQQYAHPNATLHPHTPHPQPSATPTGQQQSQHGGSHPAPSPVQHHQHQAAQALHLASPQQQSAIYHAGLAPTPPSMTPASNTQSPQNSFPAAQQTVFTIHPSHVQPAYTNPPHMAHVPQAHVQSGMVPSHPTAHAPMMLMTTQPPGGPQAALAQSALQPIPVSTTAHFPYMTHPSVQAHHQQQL
For the molecule `O=C(Nc1cccc2ncccc12)c1ccccc1Cl`, the Potency entry is “inactive”. The value for `Cc1ccc([C@H]2C[C@H](O)[C@@H](n3cc(COC(=O)c4ccccc4)nn3)CN2CC2CCCCC2)cc1` was 31.6 µM (active).

With `CN1/C(=C\C=C2C(=O)NC(=S)NC2=O)C(C)(C)c2ccccc21`, the Potency is 35.5 µM (active). Regarding `CC1=CC2/C=C(\C)CCC(O)C(O)/C=C/C(=O)C23C(=O)NC(CC(C)C)C3C1C` (stereo not given), the Potency is 3.77 µM (active). For the molecule `CCC(C(=O)Nc1ccc(Cl)cc1)N1CCCC1=O` (stereo not given), the Potency entry was “inactive”. The value for `Fc1cccc(F)c1CN1CCN(c2ccc(Cl)cc2)CC1` was “inactive”; that for `Clc1ccc(C(Cn2ccnc2)OCc2csc3c(Cl)cccc23)c(Cl)c1` (stereo not given) was 28.2 µM (active). For `CCCCN1C(=O)NC(=O)/C(=C(O)\C=C\c2c[nH]c3ccccc23)C1=O`, the Potency result was “inactive”. Take `CCOc1c(Cl)cc(CNCCc2c[nH]c3ccccc23)cc1OC`: the Potency was 20 µM (active). Regarding `O=C(NCc1ccccc1)c1cccn(Cc2cccc(Cl)c2)c1=O`, the Potency result is “inactive”. For the molecule `O=C1CN=C(c2ccccc2)c2cc(Cl)ccc2N1Cc1ccc(Cl)cc1`, the Potency is 28.2 µM (active). As for `O=C(c1ccc(-c2ccccc2)c(F)c1)C1CCCN(CCO)C1` (stereo not given), the Potency entry was “inactive”.

Turning to `Cc1ccc(N2C(=O)/C(=C/NCc3ccccn3)C(=O)NC2=S)cc1`, the Potency result was “inactive”. Turning to `O=C1NC(=O)C(=Cc2ccc(SC3CCCCC3)o2)C(=O)N1`, the Potency was 22.4 µM (active). Regarding `NS(=O)(=O)c1ccc(NC=C2C(=O)N(C3CCCCC3)C(=O)N(C3CCCCC3)C2=O)cc1`, the Potency was 39.8 µM (active). For `CC(C)Sc1nc2[nH]cnc(N)c-2n1`, the Potency entry was “inactive”. On to `COC(=O)c1ccc(C(C(=O)NC2CCCCC2)N(CCN2CCOCC2)C(=O)Cc2cccs2)cc1` (stereo not given), for which the Potency result was “inactive”.

`CCOC(=O)[C@]12Cc3ccccc3[C@H]1N(C)C(=O)c1cc(OC)ccc12`: the Potency is 31.6 µM (active). As to `Nc1c(C(=O)NCCN2CCOCC2)c2nc3ccccc3nc2n1Cc1ccccc1`, the Potency result was “inactive”. Consider `C=C1C(=O)O[C@@H]2C[C@@H](C)[C@H]3C=CC(=O)[C@]3(O)C[C@@H]12`, for which the Potency is 22.4 µM (active).

Consider `Cc1cnc(SCc2ccccn2)nc1C1CCCN(C(=O)c2scc3c2CCCC3)C1` (stereo not given), for which the Potency is 25.1 µM (active).

For `COCCCn1c(N)c(C(=O)NCCC(C)C)c2nc3ccccc3nc21`, the Potency result is “inactive”. On to `C/C(NCc1cccnc1)=C1/C(=O)NC(=O)N(c2ccc(Cl)cc2)C1=O`, for which the Potency entry was “inactive”. In the case of `Cc1ccc(C[n+]2c(-c3ccc(C)cc3)cc(-c3ccc(C)cc3)cc2-c2ccc(C)cc2)cc1`, the Potency is 12.6 µM (active). Take `Ic1ccccc1CNC1C2CCN(CC2)C1C(c1ccccc1)c1ccccc1` (stereo not given): the Potency is 15.8 µM (active). On to `O=C1NCN(c2ccccc2)C12CCN(C(c1cccs1)c1nnnn1Cc1ccccc1)CC2` (stereo not given), for which the Potency was 39.8 µM (active). In the case of `Fc1ccc(C2=CCN(C(c3cccs3)c3nnnn3CCc3ccccc3)CC2)cc1` (stereo not given), the Potency is 39.8 µM (active).

For the molecule `NC(=O)c1cn(C2OC(CO)C(O)C2O)c2ncnc(N)c12` (stereo not given), the Potency was 0.316 µM (active). Next, `CN1CCc2cc3c(cc2[C@@H]1O)OCO3`: “inactive”.

In the case of `Cc1cc(C)cc(N2C(=O)NC(=O)/C(=C/c3cccn3-c3ccc(Cl)cc3)C2=O)c1`, the Potency is 39.8 µM (active). For `Cn1c(=O)oc2cc(NC(=O)CCl)ccc21`, the Potency was 31.6 µM (active). In the case of `CC(C)CCNC(=O)c1c(N)n(CC2CCCO2)c2nc3ccccc3nc12` (stereo not given), the Potency result is “inactive”. Regarding `O=[N+]([O-])c1ccc(N2CCOCC2)c2cccnc12`, the Potency result is “inactive”. Turning to `CN(Cc1ccc(OC(F)F)cc1)Cc1nc(O)c2cc(Br)cc(Br)c2n1`, the Potency result is “inactive”. `Cc1cc(=O)oc2cc3c(cc12)CCCN3`: the Potency entry is “inactive”. Regarding `O=c1ccc2cc(O[C@@H]3O[C@@H](CO)[C@H](O)[C@@H](O)[C@@H]3O)c(O)cc2o1`, the Potency result is “inactive”. Next, `COc1ccccc1OCCCn1cc(C=O)c2ccccc21`: “inactive”; `COc1cccc(C(c2nnnn2Cc2ccccc2)N2CCC3(CC2)C(=O)NCN3c2ccccc2)c1OC` (stereo not given): 39.8 µM (active); `COc1ccc(Nc2cc(C)c3cc(NC(=O)c4ccccc4Cl)ccc3n2)cc1`: “inactive”. Next, `Oc1nc2ccccc2n1C1CCN(C(c2cccs2)c2nnnn2Cc2ccccc2)CC1` (stereo not given): 22.4 µM (active).

For the molecule `Clc1ccc2c(c1)C(OC1CN3CCC1CC3)c1ccccc1CS2` (stereo not given), the Potency is 28.2 µM (active). Regarding `COc1cc(Cl)ccc1Nc1ncc(C(=O)N2CCN(c3ccccc3OC)CC2)c2ccccc12`, the Potency entry is “inactive”. For `O=C(COc1ccccc1)N1CCN(CCN2C(=O)c3cccc4cccc(c34)C2=O)CC1`, the Potency entry was “inactive”. For `O=C1C2(Cl)C3(Cl)C4(Cl)C(Cl)(Cl)C5(Cl)C3(Cl)C1(Cl)C5(Cl)C24Cl` (stereo not given), the Potency was 39.8 µM (active). Take `C=CC[C@@H](CC/C=C/C=C/CC/C=C\[C@@H]1CSC([C@@H]2C[C@@H]2C)=N1)OC`: the Potency was 17.8 µM (active).

Regarding `C=CCc1ccccc1OCCn1c(C2CC(=O)N(Cc3ccc(F)cc3)C2)nc2ccccc21` (stereo not given), the Potency was 39.8 µM (active). Consider `O=C(Nc1cccc(C(F)(F)F)c1)C1CCCN1S(=O)(=O)c1cccc2nsnc12` (stereo not given), for which the Potency is 22.4 µM (active). Next, `Cc1ccc(C(=O)N[C@@H](C)CN2C3=NC[C@H](Cc4ccccc4)N3C[C@H]2Cc2ccc(O)cc2)cc1Br`: 22.4 µM (active); `CCCCn1c(N)c(C(=O)NCCN2CCOCC2)c2nc3ccccc3nc21`: “inactive”; `O=c1c2ccccc2nc(/C=C/c2ccc(O)c(O)c2)n1-c1ccccc1`: “inactive”.
